Reference: the supplement of paper PMC10849652
Of roughly 8,800 targets only a part is listed; those with a hit were picked by preference. About 0.5% of all pairs of compound and target were hits. Values without a mark were called inactive.

Columns and labels:
Experiment in all cases: log2 fold change, soluble protein after heating vs DMSO (PISA); higher = thermal stabilisation; K562 lysate, 10 uM; active = over 0.2 and 3.5 SD of the protein, either way, in both replicates (recomputed)
vemurafenib = compound: CCCS(=O)(=O)Nc1ccc(F)c(C(=O)c2c[nH]c3ncc(-c4ccc(Cl)cc4)cc23)c1F [vemurafenib]
Method in brief: (§1)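 Values give the log-two fold change in thermal stability against solvent controls, from duplicates. Crude K562 extract at 1 mg/mL protein, made by dounce homogenisation in PBS pH 7.4 with 1 mM MgCl2, was treated with 10 μM compound for 30 min. After 3 min heating across 48°C-58°C, aliquots were pooled, adjusted to 0.5% NP-40 at 4°C and centrifuged at 21,000xg for 90 min. The supernatant was measured by TMTpro 16plex LC-MS/MS with channel sums equalised.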

[1] = compound: CCCS(=O)(=O)Nc1ccc(F)c(C(=O)c2c[nH]c3ncc(Cl)cc23)c1F
Method in brief: as §1

[2] = compound: CC[C@@H]1C(=O)N(C)c2cnc(Nc3ccc(C(=O)NC4CCN(C)CC4)cc3OC)nc2N1C1CCCC1
Method in brief: as §1

volasertib = compound: CC[C@@H]1C(=O)N(C)c2cnc(Nc3ccc(C(=O)N[C@H]4CC[C@H](N5CCN(CC6CC6)CC5)CC4)cc3OC)nc2N1C(C)C [volasertib]
Method in brief: as §1

[3] = compound: CCn1c(C(=O)N(C2CC2)C2CC2)cc2c3c(ncn3C)c(Nc3cc(C)n(C)n3)nc21
Method in brief: as §1

[4] = compound: CCn1cc(-c2ccnc3[nH]c(-c4cccc(CN(C)C)c4)cc23)c(-c2ccc(NC(=O)N(C)C)cc2)n1
Method in brief: as §1

[5] = compound: CN1CCC(CNc2ccc3ncc(-c4cccc(OC(F)(F)F)c4)n3n2)CC1
Method in brief: as §1

saracatinib = compound: CN1CCN(CCOc2cc(OC3CCOCC3)c3c(Nc4c(Cl)ccc5c4OCO5)ncnc3c2)CC1 [saracatinib]
Method in brief: as §1

sotrastaurin = compound: CN1CCN(c2nc(C3=C(c4c[nH]c5ccccc45)C(=O)NC3=O)c3ccccc3n2)CC1 [sotrastaurin]
Method in brief: as §1

alvocidib = compound: CN1CC[C@H](c2c(O)cc(O)c3c(=O)cc(-c4ccccc4Cl)oc23)[C@H](O)C1 [alvocidib]
Method in brief: as §1

Tubastatin A = compound: CN1CCc2c(c3ccccc3n2Cc2ccc(C(=O)NO)cc2)C1 [Tubastatin A]
Method in brief: as §1

[6] = compound: CNC(=O)C1=CC=CC=C1NC2=NC(=NC=C2Cl)NC3=C(C=C(C=C3)N4CCOCC4)OC
Method in brief: as §1

defactinib = compound: CNC(=O)c1ccc(Nc2ncc(C(F)(F)F)c(NCc3nccnc3N(C)S(C)(=O)=O)n2)cc1 [defactinib]
Method in brief: as §1

[7] = compound: CNc1nc(-c2ccc3c(N)n[nH]c3c2)cc(N2C[C@@H](C(=O)NC3CCCCC3)CC[C@H]2C)n1
Method in brief: as §1

encorafenib = compound: COC(=O)N[C@@H](C)CNc1nccc(-c2cn(C(C)C)nc2-c2cc(Cl)cc(NS(C)(=O)=O)c2F)n1 [encorafenib]
Method in brief: as §1

[8] = compound: COC(=O)[C@H](CCSC)NC(=O)C1=C(C=C(C=C1)NC[C@H](CS)N)C2=CC=CC=C2
Method in brief: as §1

alisertib = compound: COc1cc(Nc2ncc3c(n2)-c2ccc(Cl)cc2C(c2c(F)cccc2OC)=NC3)ccc1C(=O)O [alisertib]
Method in brief: as §1

[9] = compound: COc1cc2nc(-c3cc(F)ccc3O)nc(N[C@@H]3CNC[C@H]3C(C)(C)O)c2cc1OC
Method in brief: as §1

gefitinib = compound: COc1cc2ncnc(Nc3ccc(F)c(Cl)c3)c2cc1OCCCN1CCOCC1 [gefitinib]
Method in brief: as §1

barasertib = compound: CCN(CCCOc1ccc2c(Nc3cc(CC(=O)Nc4cccc(F)c4)[nH]n3)ncnc2c1)CCOP(=O)(O)O [barasertib]
Method in brief: as §1

Chain of UniProt Q96A47 (Q96A47 whole entry, looked up): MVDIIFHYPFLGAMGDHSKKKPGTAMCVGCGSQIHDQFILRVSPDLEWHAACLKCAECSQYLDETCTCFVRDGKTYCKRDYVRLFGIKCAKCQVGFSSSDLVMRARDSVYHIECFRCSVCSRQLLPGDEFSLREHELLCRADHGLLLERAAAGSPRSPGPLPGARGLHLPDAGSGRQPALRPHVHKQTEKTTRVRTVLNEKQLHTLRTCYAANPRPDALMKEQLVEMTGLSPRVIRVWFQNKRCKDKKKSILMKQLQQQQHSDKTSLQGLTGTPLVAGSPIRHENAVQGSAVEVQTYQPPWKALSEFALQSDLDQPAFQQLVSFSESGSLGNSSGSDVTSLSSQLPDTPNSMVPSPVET
Chain of UniProt Q99795 (Q99795 whole entry, looked up): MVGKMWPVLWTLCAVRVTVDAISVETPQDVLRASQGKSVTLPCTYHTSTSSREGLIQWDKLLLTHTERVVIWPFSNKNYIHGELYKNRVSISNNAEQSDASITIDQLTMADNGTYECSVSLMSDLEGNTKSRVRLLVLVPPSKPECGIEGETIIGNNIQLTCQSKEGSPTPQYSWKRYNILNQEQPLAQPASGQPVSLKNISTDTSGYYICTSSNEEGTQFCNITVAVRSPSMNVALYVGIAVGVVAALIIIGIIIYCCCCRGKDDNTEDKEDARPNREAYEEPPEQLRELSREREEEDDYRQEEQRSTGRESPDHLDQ
Chain of UniProt Q8IWB1 (Q8IWB1 whole entry, looked up): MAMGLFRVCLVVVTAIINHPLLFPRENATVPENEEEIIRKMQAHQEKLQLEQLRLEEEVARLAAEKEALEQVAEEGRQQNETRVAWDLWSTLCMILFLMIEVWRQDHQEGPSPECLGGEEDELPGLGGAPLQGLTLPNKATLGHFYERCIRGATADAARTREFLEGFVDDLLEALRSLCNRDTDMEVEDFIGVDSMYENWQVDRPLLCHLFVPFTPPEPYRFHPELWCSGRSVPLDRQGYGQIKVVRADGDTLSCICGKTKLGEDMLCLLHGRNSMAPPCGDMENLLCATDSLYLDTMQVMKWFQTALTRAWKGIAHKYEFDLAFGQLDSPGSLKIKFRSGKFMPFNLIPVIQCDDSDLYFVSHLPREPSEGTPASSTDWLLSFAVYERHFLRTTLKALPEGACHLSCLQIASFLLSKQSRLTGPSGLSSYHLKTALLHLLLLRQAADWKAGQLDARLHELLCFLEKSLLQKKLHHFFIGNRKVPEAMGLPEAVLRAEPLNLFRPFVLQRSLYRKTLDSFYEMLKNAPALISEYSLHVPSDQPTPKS
Chain of UniProt P22692 (P22692 whole entry, looked up): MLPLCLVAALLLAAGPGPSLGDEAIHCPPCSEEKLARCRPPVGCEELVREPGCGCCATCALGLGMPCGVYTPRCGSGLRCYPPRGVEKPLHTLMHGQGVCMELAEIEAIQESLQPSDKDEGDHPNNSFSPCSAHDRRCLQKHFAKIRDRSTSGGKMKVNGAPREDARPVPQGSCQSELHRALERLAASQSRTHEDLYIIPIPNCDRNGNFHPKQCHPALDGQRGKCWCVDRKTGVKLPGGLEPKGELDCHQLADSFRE
Chain of UniProt P80108 (P80108 whole entry, looked up): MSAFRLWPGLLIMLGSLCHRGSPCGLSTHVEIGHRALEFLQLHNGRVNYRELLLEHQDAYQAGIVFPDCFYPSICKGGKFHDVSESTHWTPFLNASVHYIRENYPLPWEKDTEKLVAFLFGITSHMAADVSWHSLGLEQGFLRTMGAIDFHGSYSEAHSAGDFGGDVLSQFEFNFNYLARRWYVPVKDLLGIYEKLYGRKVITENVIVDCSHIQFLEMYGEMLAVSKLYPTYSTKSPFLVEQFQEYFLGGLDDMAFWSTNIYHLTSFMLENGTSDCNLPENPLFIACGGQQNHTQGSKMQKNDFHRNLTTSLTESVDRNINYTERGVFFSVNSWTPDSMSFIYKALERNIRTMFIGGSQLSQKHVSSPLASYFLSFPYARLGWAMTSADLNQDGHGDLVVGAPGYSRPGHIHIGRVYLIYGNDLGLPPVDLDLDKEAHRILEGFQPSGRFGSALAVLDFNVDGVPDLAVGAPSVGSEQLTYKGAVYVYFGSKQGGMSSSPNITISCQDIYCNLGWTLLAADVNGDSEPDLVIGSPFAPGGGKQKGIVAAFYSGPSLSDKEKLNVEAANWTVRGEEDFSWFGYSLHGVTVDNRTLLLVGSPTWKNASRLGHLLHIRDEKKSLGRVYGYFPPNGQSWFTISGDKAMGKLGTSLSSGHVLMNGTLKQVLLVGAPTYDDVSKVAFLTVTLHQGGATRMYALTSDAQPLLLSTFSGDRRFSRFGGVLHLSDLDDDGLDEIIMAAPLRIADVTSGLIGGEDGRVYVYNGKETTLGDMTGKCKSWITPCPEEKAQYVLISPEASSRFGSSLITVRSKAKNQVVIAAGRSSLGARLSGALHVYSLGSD
Chain of UniProt Q9UKP3 (Q9UKP3 whole entry, looked up): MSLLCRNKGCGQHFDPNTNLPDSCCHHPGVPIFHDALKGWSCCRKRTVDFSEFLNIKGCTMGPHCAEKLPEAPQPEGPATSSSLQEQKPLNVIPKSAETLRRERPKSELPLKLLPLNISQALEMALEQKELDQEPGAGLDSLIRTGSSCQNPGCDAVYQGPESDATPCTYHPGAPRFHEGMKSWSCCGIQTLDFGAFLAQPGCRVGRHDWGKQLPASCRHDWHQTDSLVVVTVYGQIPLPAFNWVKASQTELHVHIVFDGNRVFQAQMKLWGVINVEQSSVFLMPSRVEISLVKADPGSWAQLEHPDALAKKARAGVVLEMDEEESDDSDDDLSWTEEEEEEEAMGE
Chain of UniProt Q9NSC5 (Q9NSC5 whole entry, looked up): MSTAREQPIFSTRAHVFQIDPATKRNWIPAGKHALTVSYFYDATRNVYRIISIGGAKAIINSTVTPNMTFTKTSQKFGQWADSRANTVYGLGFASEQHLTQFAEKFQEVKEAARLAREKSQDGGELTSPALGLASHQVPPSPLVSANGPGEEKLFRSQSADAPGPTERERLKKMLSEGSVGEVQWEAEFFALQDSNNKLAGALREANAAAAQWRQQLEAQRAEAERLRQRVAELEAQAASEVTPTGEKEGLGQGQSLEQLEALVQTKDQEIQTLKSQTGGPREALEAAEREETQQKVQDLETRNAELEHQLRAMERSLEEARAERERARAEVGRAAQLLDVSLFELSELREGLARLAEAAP
Chain of UniProt Q9Y6M1 (Q9Y6M1 whole entry, looked up): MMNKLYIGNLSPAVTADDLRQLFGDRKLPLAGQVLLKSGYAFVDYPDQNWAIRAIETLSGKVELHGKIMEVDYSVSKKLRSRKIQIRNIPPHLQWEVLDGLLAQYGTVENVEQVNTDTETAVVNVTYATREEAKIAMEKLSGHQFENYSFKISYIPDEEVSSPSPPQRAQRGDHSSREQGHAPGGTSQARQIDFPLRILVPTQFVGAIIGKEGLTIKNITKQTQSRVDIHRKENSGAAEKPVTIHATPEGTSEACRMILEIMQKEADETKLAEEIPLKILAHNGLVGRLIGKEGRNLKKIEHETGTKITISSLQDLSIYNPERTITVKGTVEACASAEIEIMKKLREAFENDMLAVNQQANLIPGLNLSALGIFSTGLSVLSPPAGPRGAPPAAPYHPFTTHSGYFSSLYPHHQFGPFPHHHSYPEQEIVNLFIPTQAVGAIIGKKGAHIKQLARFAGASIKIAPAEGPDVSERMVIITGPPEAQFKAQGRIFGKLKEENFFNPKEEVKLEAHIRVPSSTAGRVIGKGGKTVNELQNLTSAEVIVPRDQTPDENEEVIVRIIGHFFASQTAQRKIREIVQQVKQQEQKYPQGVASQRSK
Chain of UniProt Q96EW2 (Q96EW2 whole entry, looked up): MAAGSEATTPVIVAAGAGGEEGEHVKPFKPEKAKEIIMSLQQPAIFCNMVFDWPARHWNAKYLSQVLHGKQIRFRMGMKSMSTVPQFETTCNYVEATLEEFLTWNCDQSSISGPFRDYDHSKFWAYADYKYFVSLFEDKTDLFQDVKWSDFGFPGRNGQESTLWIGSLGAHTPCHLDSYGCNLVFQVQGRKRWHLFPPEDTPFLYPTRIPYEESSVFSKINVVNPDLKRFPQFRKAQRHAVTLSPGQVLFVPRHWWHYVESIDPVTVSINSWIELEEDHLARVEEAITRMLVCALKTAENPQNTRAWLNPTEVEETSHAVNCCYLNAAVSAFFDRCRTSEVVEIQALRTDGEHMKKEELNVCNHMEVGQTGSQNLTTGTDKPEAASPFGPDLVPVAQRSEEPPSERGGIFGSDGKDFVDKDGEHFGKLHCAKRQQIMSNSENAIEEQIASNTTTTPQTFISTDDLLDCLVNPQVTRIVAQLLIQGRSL
Chain of UniProt Q9Y287 (Q9Y287 whole entry, looked up): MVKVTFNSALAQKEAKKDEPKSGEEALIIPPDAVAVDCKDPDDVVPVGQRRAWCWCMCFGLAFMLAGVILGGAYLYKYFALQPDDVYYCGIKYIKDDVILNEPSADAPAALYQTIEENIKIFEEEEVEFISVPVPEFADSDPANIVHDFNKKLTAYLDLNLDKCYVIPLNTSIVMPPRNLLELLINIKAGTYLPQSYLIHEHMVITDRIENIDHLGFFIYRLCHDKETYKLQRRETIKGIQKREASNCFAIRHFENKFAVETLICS
Chain of UniProt Q9BQQ3 (Q9BQQ3 whole entry, looked up): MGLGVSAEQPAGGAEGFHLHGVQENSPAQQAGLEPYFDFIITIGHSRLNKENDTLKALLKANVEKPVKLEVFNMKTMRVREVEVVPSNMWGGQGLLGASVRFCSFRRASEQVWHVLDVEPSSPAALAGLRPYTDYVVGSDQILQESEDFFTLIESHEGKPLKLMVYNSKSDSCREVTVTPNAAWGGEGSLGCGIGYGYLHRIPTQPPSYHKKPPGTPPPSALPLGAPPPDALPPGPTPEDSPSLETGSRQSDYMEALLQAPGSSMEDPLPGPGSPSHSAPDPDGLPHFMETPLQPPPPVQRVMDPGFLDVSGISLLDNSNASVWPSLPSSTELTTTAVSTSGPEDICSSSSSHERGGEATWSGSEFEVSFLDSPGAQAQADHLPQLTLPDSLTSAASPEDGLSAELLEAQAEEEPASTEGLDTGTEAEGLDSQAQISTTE

Row | Target | log2 fold change (vemurafenib) | log2 fold change [1] | log2 fold change [2] | log2 fold change (volasertib) | log2 fold change [3] | log2 fold change [4] | log2 fold change [5] | log2 fold change (saracatinib) | log2 fold change (sotrastaurin) | log2 fold change (alvocidib) | log2 fold change (Tubastatin A) | log2 fold change [6] | log2 fold change (defactinib) | log2 fold change [7] | log2 fold change (encorafenib) | log2 fold change [8] | log2 fold change (alisertib) | log2 fold change [9] | log2 fold change (gefitinib) | log2 fold change (barasertib)
1 | GPN2 (UniProt Q9H9Y4) | -0.027 | 0.026 | -0.098 | -0.028 | 0.072 | 0.009 | 0.019 | 0.003 | 0.021 | -0.034 | -0.027 | -0.004 | 0.112 | -0.007 | 0.19 | -0.038 | 0.008 | -0.038 | -0.001 | 
2 | HSPBAP1 (UniProt Q96EW2) |  | 0.04 | 0.155 | 0.044 | -0.058 | -0.293 | -0.038 | -0.054 | 0.027 | -0.094 | -0.139 | 0.02 |  | -0.547 (active) | 0.097 | -0.154 | -0.113 | -0.104 | -0.005 | 0.012
3 | ITM2B (UniProt Q9Y287) | 0.021 |  |  |  | -0.012 | -0.141 | 0.069 | -0.053 | -0.012 | 0.015 | 0.007 | 0.037 | 0.16 | 0.074 |  |  | 0.006 |  | 0.008 | 0.258
4 | GPLD1 (UniProt P80108) |  |  |  |  |  |  |  | 0.236 | -0.13 |  |  |  |  | -0.452 |  |  |  |  |  | 
5 | HNRNPUL1 (UniProt M0R247) |  |  |  |  |  | 0.004 | 0.037 |  |  | -0.042 |  | -0.03 |  |  |  |  |  |  |  | 0.109
6 | HNRNPM (UniProt M0QZM1) | -0.027 |  | 0.171 |  |  |  |  | -0.066 | -0.054 |  |  |  | 0.073 | 0.128 | 0.006 | -0.025 |  |  |  | 0.229
7 | HOMER3 (UniProt Q9NSC5) |  | 0.123 |  | -0.011 |  | 0.037 | -0.071 |  | 0.028 | -0.066 |  |  |  |  |  |  |  | 0.069 |  | -0.129
8 | GORASP1 (UniProt Q9BQQ3) | 0.011 | -0.016 | -0.065 | 0.092 | -0.019 | -0.025 | 0.08 | 0.03 | 0.016 | -0.052 | -0.035 | 0.018 | 0.008 | -0.071 | 0.108 | -0.009 | -0.037 | 0.076 | 0.016 | 
9 | IGF2BP2 isoform 6 (UniProt Q9Y6M1) |  | -0.003 |  | -0.153 |  |  |  |  |  |  |  |  |  |  |  |  |  | 0.289 |  | 
10 | KIAA0930 isoform 2 (UniProt Q6ICG6) | -0.118 | -0.009 | 0.162 | 0.14 | 0.159 | -0.078 | 0.028 | 0.098 | 0.075 | -0.067 | 0.077 |  | 0.03 | -0.118 | -0.089 | -0.032 | 0.073 | 0.013 | -0.063 | 0.002
11 | HYDIN (UniProt Q4G0P3) | -0.075 | 0.081 | 0.089 | 0.021 | 0.76 |  |  | 0.028 |  |  | -0.041 |  | 0.045 | 0.414 | 0.172 | -0.02 |  | -0.154 |  | 
12 | HNRNPL, A0A3B3ITJ4 |  | 0.087 |  | -0.072 |  |  |  |  |  |  |  |  |  |  |  |  |  | 0.032 |  | 0.14
13 | GPA33 (UniProt Q99795) | -0.038 | -0.014 | -0.011 | 0.081 | -0.032 | -0.925 (active) | 0.612 (active) | -0.005 |  | -0.349 | 0.103 | -0.076 | -0.099 | -0.193 | 0.053 | -0.027 | 0.071 | 0.039 | 0.125 | -0.047
14 | ITGB1BP2 (UniProt Q9UKP3) | 0.045 |  | -0.07 |  |  | -0.032 | 0.443 | 0.005 |  | -0.116 |  |  | -0.112 | -0.018 | -0.137 | 0.044 |  |  |  | 
15 | ITPRIP (UniProt Q8IWB1) |  |  |  |  |  |  |  | -0.143 |  |  |  | 0.994 (active) |  | -0.268 |  |  |  |  |  | 
16 | HMGN5 (UniProt Q5JSK9) |  | -0.013 | 0.039 | 0.054 |  |  |  |  |  |  |  |  |  |  | 0.055 | -0.111 | 0.049 | 0.055 | 0.063 | -0.03
17 | IGFBP4 (UniProt P22692) |  | -0.171 |  | -0.002 | 0.04 | -0.063 | 0.009 | 0.016 | -0.028 | -0.149 | -0.083 | 0.045 |  | -0.084 |  |  | -0.005 | 0.454 (active) | 0.005 | -0.281
18 | IRS2 (UniProt Q9Y4H2) |  | 0.026 |  | -0.073 | 0.047 | -0.698 | 0.341 | 0.013 | -0.025 | -0.301 | -0.254 | -0.02 |  | 0.275 |  |  | 0.068 | 0.004 | 0.08 | -0.019
19 | H3-3A (UniProt P84243) | 0.027 | 0.015 | -0.017 | -0.006 |  | 0.027 | -0.025 |  | -0.028 | 0.021 |  | 0.063 | -0.04 |  | 0.132 | -0.034 |  | -0.032 |  | 0.067
20 | GSTM2 (UniProt P28161) | -0.005 | 0.07 | 0.015 | 0.005 | -0.027 | 0.131 | -0.091 | 0.003 |  | 0.079 | 0.045 | 0.009 | 0.036 | -0.016 | -0.024 | 0.068 | 0.01 | -0.015 | 0.034 | 0.024
21 | HNRNPM (UniProt M0R019) | -0.137 |  |  |  |  |  |  |  |  |  |  |  | -0.112 |  |  |  |  |  |  | 
22 | ISL2 (UniProt Q96A47) |  |  |  |  | 0.018 | 0.832 (active) | -0.397 (active) | 0.028 | -0.107 | 0.36 | 0.032 | -0.042 |  | 0.025 |  |  |  |  |  | -0.108
